The text below walks through data of PubChem BioAssay (EPA / NIEHS).

In general, AC50 refers to the concentration giving half of the maximal activity seen.

Read-out in assay [1]: Vascular endothelial growth factor receptor 2 (Homo sapiens) (UniProt P35968)
In words: BSK_4H_VEGFRII: BioMAP Diversity Plus: 4H Assay for Vascular endothelial growth factor receptor 2 (VEGFR2) Biomarker Activity (AID 2283031).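 As to AC50: cell-surface VEGFR2 protein level quantified by ELISA.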 Conditions: primary human endothelial cells (HUVEC); actives raise or lower the signal. In a few lines:
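VEGFRII levels on human vascular endothelial primary cells were determined by ELISA at 24 hours post-dosing, with gain- or loss-of-signal fitted against DMSO controls.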

Read-out in assay [2]: Human Leukocyte Antigen - DR isotype (HLADR), HLA-DRA (gene 3122)
In words: BSK_BE3C_HLADR: BioMAP Diversity Plus: BE3C Assay for Human Leukocyte Antigen - DR isotype (HLADR) Biomarker Activity (AID 2283032). As to conditions: primary human bronchial epithelial cells; actives raise or lower the signal. In a few lines: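 Cell-surface HLA-DR ELISA readout at 24 h after dosing in the BE3C primary human lung bronchial epithelial system; gain or loss of signal against DMSO, with parallel sulforhodamine B staining of total protein for overt cytotoxicity.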

Read-out in assay [3]: Vascular cell adhesion molecule 1 (VCAM1), VCAM1 (gene 7412)
The assay can be described thus: BSK_4H_VCAM1: BioMAP Diversity Plus: 4H Assay for Vascular cell adhesion molecule 1 (VCAM1) Biomarker Activity (AID 2283033).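 As to outcome: cell-surface VCAM-1 protein measured by ELISA.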 As to conditions: primary human endothelial cells (HUVEC); actives raise or lower the signal. The gist of the method: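 VCAM-1 ELISA read 24 h after chemical dosing of HUVEC in the BioMAP 4H system, with gain or loss of signal fitted relative to DMSO. Parallel SRB staining (560 nm) checked overt cytotoxicity.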

Read-out in assay [4]: Interferon-gamma inducible Protein 10 (IP10), CXCL10 (gene 3627)
The assay can be described thus: BSK_BE3C_IP10: BioMAP Diversity Plus: BE3C Assay for Interferon-gamma inducible Protein 10 (IP10) Biomarker Activity (AID 2283034). As to conditions: primary human bronchial epithelial cells; actives raise or lower the signal. In a few lines:
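IP-10 quantified by ELISA in human primary bronchial epithelial cell cultures at 24 hours post-dosing. Gain or loss of signal fitted relative to DMSO; parallel SRB staining assessed overt cytotoxicity.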

Read-out in assay [5]: Monokine induced gamma interferon (MIG), CXCL9 (gene 4283)
In words: BSK_BE3C_MIG: BioMAP Diversity Plus: BE3C Assay for Monokine induced gamma interferon (MIG) Biomarker Activity (AID 2283035). Conditions: primary human bronchial epithelial cells; actives raise or lower the signal. The gist of the method: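 ELISA quantified MIG after 24 h exposure of primary bronchial epithelial cultures, analysed in both directions relative to DMSO. Cytotoxicity tracked in parallel cultures by sulforhodamine B staining.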

Read-out in assay [6]: Transforming growth factor beta 1 (TGFb1), TGFB1 (gene 7040)
The assay can be described thus: BSK_BE3C_TGFb1: BioMAP Diversity Plus: BE3C Assay for Transforming growth factor beta 1 (TGFb1) Biomarker Activity (AID 2283036;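 as to outcome: TGF-b1 protein level measured by ELISA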). As to conditions: primary human bronchial epithelial cells; actives raise or lower the signal. The gist of the method: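 ELISA readout of TGF-b1 from human lung bronchial epithelial primary cells, taken 24 h post-treatment. Gain or loss of signal fitted relative to DMSO baseline, with parallel SRB staining for overt cytotoxicity.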

Read-out in assay [7]: Plasminogen activator inhibitor-1 (PAI1), SERPINE1 (gene 5054)
In words: BSK_BE3C_PAI1: BioMAP Diversity Plus: BE3C Assay for Plasminogen activator inhibitor-1 (PAI1) Biomarker Activity (AID 2283037). Conditions: primary human bronchial epithelial cells; actives raise or lower the signal. In a few lines: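 PAI-1 was measured by ELISA in human primary bronchial epithelial cultures 24 h after chemical dosing, with cytotoxicity checked by SRB total-protein staining in parallel cultures. Activity was fitted in both directions relative to DMSO.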

Read-out in assay [8]: urokinase plasminogen activator (uPA), PLAU (gene 5328)
In words: BSK_BE3C_uPA: BioMAP Diversity Plus: BE3C Assay for urokinase plasminogen activator (uPA) Biomarker Activity (AID 2283038).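 As to outcome: uPA protein level quantified by ELISA in cell cultures; uPA read one day after compound addition.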 Conditions: primary human bronchial epithelial cells; actives raise or lower the signal. The gist of the method: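 Measured by ELISA: uPA from human primary bronchial epithelial cells 24 h after chemical treatment. Values derive from bidirectional curve fitting with DMSO serving as negative control. Total protein by SRB staining in parallel wells flagged overt cytotoxicity.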

Read-out in assay [9]: Urokinase-type plasminogen activator receptor (uPAR), PLAUR (gene 5329)
The assay can be described thus: BSK_BE3C_uPAR: BioMAP Diversity Plus: BE3C Assay for Urokinase-type plasminogen activator receptor (uPAR) Biomarker Activity (AID 2283039).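 As to outcome: cells exposed to compound for one day before measurement.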 As to conditions: primary human bronchial epithelial cells; actives raise or lower the signal. The gist of the method: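 uPAR levels were measured by ELISA after 24 h compound treatment of primary human bronchial epithelial cells, fitted in both directions relative to DMSO. Parallel SRB staining served as the cytotoxicity read-out.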

Read-out in assay [10]: Interleukin-6 (IL6), IL6 (gene 3569)
The assay can be described thus: BSK_CASM3C_IL6: BioMAP Diversity Plus: CASM3C Assay for Interleukin-6 (IL6) Biomarker Activity for (AID 2283040). Conditions: primary human coronary artery smooth muscle cells; actives raise or lower the signal.

Read-out in assay [11]: Tissue plasminogen activator (tPA), PLAT (gene 5327)
The assay can be described thus: BSK_BE3C_tPA: BioMAP Diversity Plus: BE3C Assay for Tissue plasminogen activator (tPA) Biomarker Activity (AID 2283041).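 As to outcome: tPA level quantified by ELISA one day after compound addition.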 As to conditions: primary human bronchial epithelial cells; actives raise or lower the signal. In a few lines: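 tPA measured by ELISA 24 h after dosing human primary bronchial epithelial cells (BE3C system). Changes in either direction were fitted against DMSO. Parallel cultures were stained with SRB to flag overt cytotoxicity.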

Read-out in assay [12]: Interleukin-8 (IL8), CXCL8 (gene 3576)
The assay can be described thus: BSK_CASM3C_IL8: BioMAP Diversity Plus: CASM3C Assay for Interleukin-8 (IL8) Biomarker Activity (AID 2283042).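 Also: IL-8 protein level quantified by ELISA.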 As to conditions: primary human coronary artery smooth muscle cells; actives raise or lower the signal.

Read-out in assay [13]: Human Leukocyte Antigen - DR isotype (HLADR), HLA-DRA (gene 3122)
In words: BSK_CASM3C_HLADR: BioMAP Diversity Plus: CASM3C Assay for Human Leukocyte Antigen - DR isotype (HLADR) Biomarker Activity (AID 2283043).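 Also: cell-surface HLA-DR protein level quantified by ELISA.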 Conditions: primary human coronary artery smooth muscle cells; actives raise or lower the signal.

Read-out in assay [14]: Macrophage colony-stimulating factor (MCSF), CSF1 (gene 1435)
The assay can be described thus: BSK_CASM3C_MCSF: BioMAP Diversity Plus: CASM3C Assay for Macrophage colony-stimulating factor (MCSF) Biomarker Activity (AID 2283044).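 Also: M-CSF protein amount quantified by ELISA after 24 h exposure.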 As to conditions: primary human coronary artery smooth muscle cells; actives raise or lower the signal.

Read-out in assay [15]: Low-density lipoprotein receptor (LDLR), LDLR (gene 3949)
The assay can be described thus: BSK_CASM3C_LDLR: BioMAP Diversity Plus: CASM3C Assay for Low-density lipoprotein receptor (LDLR) Biomarker Activity (AID 2283045).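 Also: LDLR protein level on the cell surface quantified by ELISA.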 Conditions: primary human coronary artery smooth muscle cells; actives raise or lower the signal.

Read-out in assay [16]: Monocyte Chemoattractant Protein-1 (MCP1), CCL2 (gene 6347)
The assay can be described thus: BSK_CASM3C_MCP1: BioMAP Diversity Plus: CASM3C Assay for Monocyte Chemoattractant Protein-1 (MCP1) Biomarker Activity (AID 2283046).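 Also: MCP-1 level quantified by ELISA 24 h after dosing.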 Conditions: primary human coronary artery smooth muscle cells; actives raise or lower the signal.

Assay [17] in a line: BSK_CASM3C_Proliferation: Cell Proliferation Assessment in the BioMAP Diversity Plus: CASM3C Assay (AID 2283047).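 Also: sulforhodamine B total protein stain as relative cell number at 560 nm; sub-confluent cells exposed 48 h before staining; fitted both ways against DMSO so gain or loss of cell number.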 Conditions: primary human coronary artery smooth muscle cells.
Read-out in assay [18]: Monokine induced gamma interferon (MIG), CXCL9 (gene 4283)
The assay can be described thus: BSK_CASM3C_MIG: BioMAP Diversity Plus: CASM3C Assay for Monokine induced gamma interferon (MIG) Biomarker Activity (AID 2283048).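 Also: MIG protein level measured by ELISA.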 As to conditions: primary human coronary artery smooth muscle cells; actives raise or lower the signal.

Read-out in assay [19]: serum amyloid A (SAA), SAA1 (gene 6288)
The assay can be described thus: BSK_CASM3C_SAA: BioMAP Diversity Plus: CASM3C Assay for serum amyloid A (SAA) Biomarker Activity (AID 2283049).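 Also: SAA protein level quantified by ELISA.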 As to conditions: primary human coronary artery smooth muscle cells; actives raise or lower the signal.

Assay [20] can be described thus: BSK_CASM3C_SRB: Viability Assessment in the BioMAP Diversity Plus: CASM3C Assay (AID 2283050). Conditions: primary human coronary artery smooth muscle cells.

Structures are written as SMILES. The source made the active and inactive calls. The calls were made as follows: active = hit-call score of the fitted dose curve at least 0.9, where 1 is the maximum; inactive = score below 0.9.

Turning to `O=C(O)CCCCC(=O)O`, the outcome in [1], in assay [2], in assay [3], in assay [4], in [5] and in assay [6] was inactive. The result in assay [7], in [8], in assay [9], in assay [10], in assay [11] and in assay [12] was inactive. Further, the result in assay [13], in assay [14], in assay [15], in assay [16], in assay [17] and in [18] was inactive. Moreover, the result in assay [19] and in assay [20] was inactive.
Consider `CN[C@H]1CC[C@@H](c2ccc(Cl)c(Cl)c2)c2ccc(S(N)(=O)=O)cc21`, for which the AC50 in assay [1] was 20 µM (active); in assay [2], 31.4 µM (active); in assay [3], 17.3 µM (active); in assay [4], 37 µM (active); in assay [5] it was 36.7 µM (active); in assay [6], 31.1 µM (active). The AC50 in assay [7] is 32.5 µM (active); in assay [8] it was 31.1 µM (active); in [9] it was 30.2 µM (active); in assay [10], 33.1 µM (active); in assay [11] it was 13 µM (active); in assay [12], 35.3 µM (active). The AC50 in [13] is 32.5 µM (active); in [14], 28.2 µM (active); in assay [15], 34.8 µM (active); in [16], 30.4 µM (active); in [17], 14.7 µM (active); in assay [18] it was 31.2 µM (active). Also, the AC50 was 36 µM (active) in [19] and 31.3 µM (active) in assay [20].
On to `OC[C@@H](O)[C@@H](O)[C@H](O)[C@H](O)CO`, for which the outcome in assay [1], in [2], in [3], in [4], in [5] and in assay [6] was inactive. The outcome in assay [7], in assay [8], in assay [9], in assay [10], in [11] and in [12] was inactive. In addition, the outcome in assay [13], in assay [14], in assay [15], in assay [16], in assay [17] and in assay [18] was inactive. For the same compound, the outcome in [19] and in assay [20] was inactive.
Take `COc1ccc(C)cc1N`: the result in assay [1], in assay [2], in assay [3], in assay [4], in [5] and in [6] was inactive. The result in assay [7], in [8], in [9], in assay [10], in assay [11] and in assay [12] was inactive. For the same compound, the outcome in assay [13], in assay [14], in assay [15], in assay [16], in [17] and in assay [18] was inactive. The outcome in [19] and in [20] was inactive.
In the case of `COCCOCCOC`, the result in assay [1], in assay [2], in assay [3], in [4], in assay [5] and in assay [6] was inactive. The result in assay [7], in assay [8], in assay [9], in assay [10], in [11] and in assay [12] was inactive. Also, the outcome in assay [13], in assay [14], in assay [15], in [16], in assay [17] and in assay [18] was inactive. Further, the outcome in assay [19] and in assay [20] was inactive.
As to `Cc1oc(-c2ccccc2)nc1CCOc1cccc2c1ccn2CCC(=O)O`, the result in assay [1], in [3], in assay [5], in assay [6], in assay [7] and in assay [8] was inactive. Further, the result in assay [9], in [10], in assay [12], in [13], in [14] and in assay [15] was inactive. Moreover, the outcome in [16], in assay [17], in assay [18], in assay [19] and in [20] was inactive. Also, the AC50 in assay [2] was 20.7 µM (active); in assay [4], 26 µM (active); in assay [11], 20 µM (active).
